According to the supplement of paper PMC10127200:
Where a name gives a salt, the structure may show the parent alone.

Legend:
Assay in all cases: Euclidean distance of Cell Painting phenotypic profile (signed KS, 77 features) to DMSO centroid (dimensionless distance); 5 or 10 uM (library dependent); higher = stronger phenotypic change vs DMSO (phenoactivity)
Settings in all cases: 48 h
[1] = tested on: 786-O
In short: (§1)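 Library compounds were applied at 10 or 5 uM, depending on the library, with 0.1% DMSO final, for 48 h to five cancer lines and a healthy fibroblast line. After staining, cells were imaged confocally at 20X across 9 fields per well, and Harmony extracted 77 features, each scored as a signed Kolmogorov-Smirnov statistic against vehicle wells on the same plate. Phenoactivity is the Euclidean distance between each profile and the median vehicle profile, with profiles first plate-position corrected, correlation-weighted and averaged over replicates at the top dose.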

[2] = tested on: A549
In short: as §1

[3] = tested on: DU145
In short: as §1

[4] = tested on: FB
In short: as §1

[5] = tested on: HEPG2
In short: as §1

[6] = tested on: OVCAR4
In short: as §1

Structure (SMILES) | Euclidean distance [1] | Euclidean distance [2] | Euclidean distance [3] | Euclidean distance [4] | Euclidean distance [5] | Euclidean distance [6]
COc1cccc(N2CCN(C3=Nc4c(F)cccc4C(CC(=O)O)N3c3cc(C(F)(F)F)ccc3OC)CC2)c1 (stereo unspecified) [Letermovir(AIC246)] | 1.22 | 1.44 | 0.984 | 0.978 | 0.523 | 1.01
CS(=O)(=O)Nc1cc2occ(NC=O)c(=O)c2cc1Oc1ccccc1 [Iguratimod] | 0.942 | 0.587 | 2.23 | 1.05 | 0.878 | 0.85
C[C@@H]1O[C@@H](OC[C@H]2O[C@@H](Oc3c(-c4ccc(OCCO)c(OCCO)c4)oc4cc(OCCO)cc(O)c4c3=O)[C@H](O)[C@@H](O)[C@@H]2O)[C@H](O)[C@H](O)[C@H]1O [Troxerutin] | 1.35 | 0.502 | 0.751 | 0.834 | 0.509 | 0.81
O=C1c2c(O)cc(O)cc2OC(c2ccc(O)c(O)c2)C1O (stereo unspecified) [Taxifolin (Dihydroquercetin)] | 1.12 | 0.542 | 1.09 | 1.25 | 0.834 | 0.517
CC(/C=C1\SC(=S)N(CC(=O)O)C1=O)=C\c1ccccc1 [Epalrestat] | 1.29 | 1.2 | 0.915 | 1.45 | 0.723 | 0.848
O=C(c1ccc(/C=C/c2n[nH]c3ccccc23)cc1)N1CCNCC1 | 3.16 | 3.89 | 3.66 | 3.31 | 2.78 | 3.53
C[C@@H]1C[C@H]2[C@@H]3C[C@H](F)C4=CC(=O)C=C[C@]4(C)[C@@]3(F)[C@@H](O)C[C@]2(C)[C@@]1(O)C(=O)CO [Flumethasone] | 1.24 | 2.47 | 2.17 | 2.26 | 0.627 | 1.97
Cc1cc(-c2ccccc2)nnc1NCCN1CCOCC1 [Minaprine dihydrochloride] | 0.893 | 1.02 | 0.918 | 1.32 | 0.555 | 1.06
Cn1c(Nc2ccc(C(F)(F)F)cc2)nc2cc(Oc3ccnc(-c4ncc(C(F)(F)F)[nH]4)c3)ccc21 | 1.98 | 1.97 | 1.46 | 3.86 | 1.24 | 1.5
COc1cc(-c2cc(-c3cccc(O)c3)cnc2N)cc(OC)c1OC | 2.06 | 2.24 | 1.46 | 2.23 | 1.93 | 1.77
CN1CCC(=C2c3ccccc3CCc3sccc32)CC1 [Pizotifen Malate] | 1.65 | 1.87 | 2.14 | 2.2 | 1.73 | 1.29
CCOc1ccc(Cc2cc([C@]34OC[C@](CO)(O3)[C@@H](O)[C@H](O)[C@H]4O)ccc2Cl)cc1 [Ertugliflozin] | 1.45 | 0.762 | 1.22 | 0.862 | 0.465 | 1.23
CCN(CC)Cc1ccc2cc(COC(=O)Nc3ccc(C(=O)NO)cc3)ccc2c1 [Givinostat (ITF2357)] | 2.68 | 3.9 | 2.88 | 3.63 | 4.2 | 3.32
CN1C(N)=N[C@](C)(c2cc(NC(=O)c3ccc(F)cn3)ccc2F)CS1(=O)=O [Verubecestat (MK-8931)] | 0.523 | 0.58 | 0.609 | 0.675 | 0.509 | 0.924
C[C@H]1COc2c(N3CCN(C)CC3)c(F)cc3c(=O)c(C(=O)O)cn1c23 [Levofloxacin hydrate] | 1.06 | 0.678 | 1.07 | 1.25 | 0.54 | 1.57
COC(=O)/C=C/C(=O)OCCN1C(=O)CCC1=O [Diroximel Fumarete] | 0.82 | 0.396 | 1.17 | 1.24 | 0.611 | 0.814
O=C(Nc1cccc(Nc2ncc(Br)c(NCCc3cnc[nH]3)n2)c1)N1CCCC1 | 2.94 | 3.51 | 3.14 | 3.05 | 2.43 | 3.33
CCOC(CN1CCN(CC(C)C(=O)c2ccccc2)CC1)c1ccccc1 (stereo unspecified) [Eprazinone 2HCl] | 1.87 | 1.02 | 1.2 | 1.38 | 1.56 | 1.28
CN(C)CCCN1c2ccccc2CCc2ccc(Cl)cc21 [Clomipramine HCl] | 1.08 | 0.845 | 1.4 | 1.93 | 1.92 | 1.77
N#CSc1cc(SC#N)c(N)nc1N | 0.526 | 2.18 | 0.906 | 1.25 | 1.27 | 1.14
O=[N+]([O-])c1cn2c(n1)OC[C@@H](OCc1ccc(OC(F)(F)F)cc1)C2 | 1.49 | 1.06 | 0.837 | 1.12 | 0.872 | 1.03
CC(=O)Oc1cc(C(F)(F)F)ccc1C(=O)O [Triflusal] | 1.03 | 1.2 | 0.857 | 0.956 | 0.829 | 1.16
Cc1ccc(NS(=O)(=O)c2cccc(C#N)c2)c2[nH]cc(C#N)c12 | 1.84 | 2.34 | 1.67 | 1.89 | 2.04 | 2.09
O=C1Nc2ccc(CN3C(=O)CSC3=O)cc2/C1=C/c1cc(CN2CCOCC2)c[nH]1 | 1.07 | 1.06 | 0.896 | 1.11 | 0.385 | 0.658
CCC(CC)(NC(=O)C(C)C)C(=O)N[C@@H](CCCN=C(N)N)C(=O)NC1(C(=O)NC(c2ccc(F)cc2)c2ccc(F)cc2)CCCC1 | 0.761 | 0.796 | 1.14 | 0.736 | 0.712 | 0.893
Cc1ccc(S(=O)(=O)n2c(N)nc3ccccc32)cc1 [ML130 (Nodinitib-1)] | 0.771 | 1.13 | 0.862 | 0.77 | 1.18 | 0.774
